According to PubChem BioAssay (NCI):
Compounds without any hit were thinned out: in the full panel of roughly 83,000, 20% have a hit.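 Method: cells in 96-well plates; compound added at one concentration; 48 h incubation; percent growth measured; values under 10 scored active.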 Unmarked numbers belong to inactive results. Active and inactive are the calls of the source.

Test system: MDA-MB-468 breast
Test: NCI-60 one-dose screen, 48 h (100 = growth as untreated, 0 = no growth, -100 = all killed)
Details: 10 µM unless noted

| Structure (SMILES) | growth |
| --- | --- |
| CCOC(=O)C(C#N)=C1CCN(C)CC1 | 123% |
| CC(=O)Nc1cc(F)cc(-c2ccc3[nH]cc(-c4ccccc4)c3n2)c1 | -21.9% (active) |
| COc1cc(CNC(=O)C2CSC3(C)c4ccccc4C(=O)N23)cc(OC)c1OC (stereo not given) | 89.6% |
| CC(C)c1ccc(-n2c(=S)[nH]c3sc4cc(O)ccc4c3c2=O)cc1 | 96.5% |
| COC(=O)c1ccc2c(c1)Oc1ccc(Cl)cc1-c1cc(C)nn1-2 | 87% |
| N=C(N)c1ccc(-c2ccc(-c3cccs3)s2)cc1 | -80.6% (active) |
| CCN1C(=O)N(CC)C2SC(N/N=C/c3ccccc3)=NC21 (stereo not given) | 34.4% |
| c1ccc2cc(C[n+]3ccn(CCCCCCCn4cc[n+](Cc5ccc6ccccc6c5)c4)c3)ccc2c1 | -2.76% (active) |
| COc1ccc2c(c1)[nH]c(=O)c1c3cc(OC)c(OC)cc3cn21 | 11.4% |
| Cc1ccc(C)c2c1C(O)(C#Cc1ccccc1)c1ccccc1C2(O)C#Cc1ccccc1 (stereo not given) | 58.1% |
| C[N+]1=C(/C=C/c2ccc(I)cc2)C(C)(C)c2ccccc21 | 95.3% |
| N#Cc1ccc(-n2cnc(NC(=O)[C@H]3CCN(C#N)C3)c2)cc1 | -38.1% (active) |
| COc1cccc(/C=C2\C=C(c3ccccc3)N(Cc3ccccc3)C2=O)c1 | 45.3% |
| Cc1cc(C)c2c(n1)sc1c(Nc3ccc(Cl)cc3Cl)ncnc12 | 16.9% |
| C[C@H]1Oc2cc(cnc2N)-c2c(nn(C)c2C#N)CN(C)C(=O)c2ccc(F)cc21 | 98.5% |
| O=C(Cn1c2ccccc2c2ccncc21)N/N=C\c1ccc2ccccc2c1 | 19.7% |
| Cn1c(-c2ccccc2)cc(=O)cc1-c1ccccc1 | 68.7% |
| CCOC(=O)C1=C(C)Nc2nc3ccccc3n2C1c1cccc(Br)c1 (stereo not given) | 54.2% |
| CCOC(CN1CCN(CC(C)C(=O)c2ccccc2)CC1)c1ccccc1 (stereo not given) | 87.2% |
| C=CCS(C)(=O)=O | 95.9% |

| Structure (SMILES) | growth |
| --- | --- |
| Nc1ccccc1-c1ccc([N+](=O)[O-])cc1 | 67.5% |
| C=CC(O)CCC (stereo not given) | 109% |
| CN(C)c1ccc(N=Nc2ccccn2)c(O)c1 | 3.89% (active) |
| COc1ccc(Cl)cc1NC(=O)C(Br)C(Br)C(=O)O (stereo not given) | -79% (active) |
| CC(C)(C)[Si](C)(C)OC1[C@@H](O[Si](C)(C)C(C)(C)C)[C@@H](CNC(=O)NC(=O)C(F)(F)F)O[C@H]1n1cnc2c(NC(=O)Nc3ccccc3)ncnc21 (stereo not given in full) | 102% |
| COc1ccc(-c2c(-c3cc(OC)c(OC)c(OC)c3)noc2N)cc1 | -5.06% (active) |
| Cc1[nH]ccc2cc3nc4ccccc4c3cc12 | 10.7% |
| C/C(=N\NC(=O)c1ccc(C(C)(C)C)cc1)c1ccc(O)cc1O | -26.3% (active) |
| CC1CCCN(CCCCOc2ccc(-c3ccc(C#N)cc3)cc2)C1 (stereo not given) | 87.6% |
| CCN(CC)CCCCCCNc1cc(OC)c(Cl)c2cccnc12 | 32.1% |
| CCOC(=O)C(=CNc1ccccc1[N+](=O)[O-])C(=O)OCC | 86% |
| Cc1ccc2c(c1)c(Sc1ccc(C(=O)NO)cc1)c1n2CN(C)CC1 | -19.3% (active) |
| CC(C)C(=O)Cc1cnccn1 | 119% |
| Nc1ncnc2c1c(-c1ccc(Oc3ccccc3)cc1)nn2C[C@H]1SSC[C@H]1O | -5.04% (active) |
| Cn1c2nc3ccccc3c-2nc2ccccc21 | 75.4% |
| O=C(OC(OC(=O)c1cc(Cl)cc(Cl)c1)c1cccc2ccccc12)c1ccccc1 (stereo not given) | 111% |
| Cc1ccc2nc(-[n+]3cc4ccccc4cc3C)ccc2c1 | -14.5% (active) |
| COC1C(OC(N)=O)C(O)C(Oc2ccc3c(O)c(NC(=O)c4ccc(O)c(CC=C(C)C)c4)c(=O)oc3c2C)OC1(C)C (stereo not given) | 89% |
| O=C(/C=C\c1ccnc2ccccc12)c1ccc([N+](=O)[O-])cc1 | 57.5% |
| COC(=O)[C@@]12OC[C@]34[C@H]([C@@H](O)[C@@H]1O)[C@@]1(C)[C@H](O)C(=O)C=C(C)[C@@H]1C[C@H]3OC(=O)C(OC(C)=O)[C@@H]24 (stereo not given in full) | -11.6% (active) |
